# Measured values taken from article PMC11006913.
# Target: ALX3 (Homo sapiens, UniProt O95076 139-225, N203Q)
# Experiment: PBM; 200 nM protein, PBS
# Conditions: dsDNA, one strand shown
# Sequence of ALX3 (Homo sapiens, UniProt O95076 139-225, N203Q) (O95076 139-225 N203Q): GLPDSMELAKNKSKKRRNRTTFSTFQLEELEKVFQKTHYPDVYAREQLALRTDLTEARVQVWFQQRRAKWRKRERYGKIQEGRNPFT
row,Sequence,binding signal
1,ACCCGGGT,"7.83 upbm affinity estimate (log intensity, higher = more binding, comparable within an allelic series)"
2,GCACCCCC,"7.73 upbm affinity estimate (log intensity, higher = more binding, comparable within an allelic series)"
3,CAGTTACG,"8 upbm affinity estimate (log intensity, higher = more binding, comparable within an allelic series)"
4,AATTGTCC,"8.15 upbm affinity estimate (log intensity, higher = more binding, comparable within an allelic series)"
5,AGAGGGGG,"7.63 upbm affinity estimate (log intensity, higher = more binding, comparable within an allelic series)"
6,AATATTAT,"8.61 upbm affinity estimate (log intensity, higher = more binding, comparable within an allelic series)"
7,CTCCAGCC,"7.6 upbm affinity estimate (log intensity, higher = more binding, comparable within an allelic series)"
8,ACCAGCGG,"7.79 upbm affinity estimate (log intensity, higher = more binding, comparable within an allelic series)"
9,ATAAATGG,"8.33 upbm affinity estimate (log intensity, higher = more binding, comparable within an allelic series)"
10,ATATAATA,"8.64 upbm affinity estimate (log intensity, higher = more binding, comparable within an allelic series)"
11,CGGCCCAG,"7.75 upbm affinity estimate (log intensity, higher = more binding, comparable within an allelic series)"
12,TATTAAAA,"8.56 upbm affinity estimate (log intensity, higher = more binding, comparable within an allelic series)"
13,CGCTCCCC,"7.64 upbm affinity estimate (log intensity, higher = more binding, comparable within an allelic series)"
14,GACATAAC,"8.29 upbm affinity estimate (log intensity, higher = more binding, comparable within an allelic series)"
15,CCGCGGAC,"7.74 upbm affinity estimate (log intensity, higher = more binding, comparable within an allelic series)"
16,ATAATATA,"8.66 upbm affinity estimate (log intensity, higher = more binding, comparable within an allelic series)"
17,AGGGGGGC,"7.49 upbm affinity estimate (log intensity, higher = more binding, comparable within an allelic series)"
18,CATATTAC,"8.38 upbm affinity estimate (log intensity, higher = more binding, comparable within an allelic series)"
19,AATATTCG,"8.28 upbm affinity estimate (log intensity, higher = more binding, comparable within an allelic series)"
20,AGGCACGC,"7.63 upbm affinity estimate (log intensity, higher = more binding, comparable within an allelic series)"

row,Sequence,binding signal
1,CCCCCCAA,"7.79 upbm affinity estimate (log intensity, higher = more binding, comparable within an allelic series)"
2,CGAAATCA,"8.09 upbm affinity estimate (log intensity, higher = more binding, comparable within an allelic series)"
3,GGATGGCC,"7.66 upbm affinity estimate (log intensity, higher = more binding, comparable within an allelic series)"
4,ACCCCCGC,"7.74 upbm affinity estimate (log intensity, higher = more binding, comparable within an allelic series)"
5,ATTTACGG,"8.3 upbm affinity estimate (log intensity, higher = more binding, comparable within an allelic series)"
6,CAGTCGCA,"7.8 upbm affinity estimate (log intensity, higher = more binding, comparable within an allelic series)"
7,ACCGCGGT,"7.85 upbm affinity estimate (log intensity, higher = more binding, comparable within an allelic series)"
8,TATACATA,"8.57 upbm affinity estimate (log intensity, higher = more binding, comparable within an allelic series)"
9,GCTTCGAC,"7.77 upbm affinity estimate (log intensity, higher = more binding, comparable within an allelic series)"
10,AGCGGGAC,"7.69 upbm affinity estimate (log intensity, higher = more binding, comparable within an allelic series)"
11,ATATTATA,"8.63 upbm affinity estimate (log intensity, higher = more binding, comparable within an allelic series)"
12,ACCGGTTA,"8.13 upbm affinity estimate (log intensity, higher = more binding, comparable within an allelic series)"
13,GCTCTGCC,"7.7 upbm affinity estimate (log intensity, higher = more binding, comparable within an allelic series)"
14,CAGCACCC,"7.8 upbm affinity estimate (log intensity, higher = more binding, comparable within an allelic series)"
15,GGCAGTTA,"8.06 upbm affinity estimate (log intensity, higher = more binding, comparable within an allelic series)"
16,CTTAATTC,"8.32 upbm affinity estimate (log intensity, higher = more binding, comparable within an allelic series)"
17,CCCGAGAG,"7.84 upbm affinity estimate (log intensity, higher = more binding, comparable within an allelic series)"
18,TTATTAAA,"8.64 upbm affinity estimate (log intensity, higher = more binding, comparable within an allelic series)"
19,AGCCGGCG,"7.78 upbm affinity estimate (log intensity, higher = more binding, comparable within an allelic series)"
20,GCGCGAGC,"7.77 upbm affinity estimate (log intensity, higher = more binding, comparable within an allelic series)"

# Target: HOXD13 (Homo sapiens, UniProt P35453 263-343, T313R)
# Experiment: PBM; 200 nM protein, PBS
# Conditions: dsDNA, one strand shown
# Sequence of HOXD13 (Homo sapiens, UniProt P35453 263-343, T313R) (P35453 263-343 T313R): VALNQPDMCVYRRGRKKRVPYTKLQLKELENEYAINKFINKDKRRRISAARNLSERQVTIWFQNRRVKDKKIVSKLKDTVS
row,Sequence,binding signal
1,TATTAAAA,"10.8 upbm affinity estimate (log intensity, higher = more binding, comparable within an allelic series)"
2,GCTTCGAC,"9.46 upbm affinity estimate (log intensity, higher = more binding, comparable within an allelic series)"
3,TTATTAAA,"10.8 upbm affinity estimate (log intensity, higher = more binding, comparable within an allelic series)"

# Target: T1, NKX2-6 (Homo sapiens, UniProt A6NCS4 118-204)
# T1 sequence: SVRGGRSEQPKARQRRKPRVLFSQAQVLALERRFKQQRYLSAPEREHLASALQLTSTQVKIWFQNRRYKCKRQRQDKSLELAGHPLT
# Experiment: PBM; 200 nM protein, PBS
# Conditions: dsDNA, one strand shown
row,Sequence,binding signal
1,GCACCCCC,"9.22 upbm affinity estimate (log intensity, higher = more binding, comparable within an allelic series)"
2,AATTGTCC,"11.4 upbm affinity estimate (log intensity, higher = more binding, comparable within an allelic series)"
3,CGGCCCAG,"8.83 upbm affinity estimate (log intensity, higher = more binding, comparable within an allelic series)"

# Target: HOXD13 (Homo sapiens, UniProt P35453 263-343)
# Experiment: PBM; 200 nM protein, PBS
# Conditions: dsDNA, one strand shown
# Sequence of HOXD13 (Homo sapiens, UniProt P35453 263-343) (P35453 263-343): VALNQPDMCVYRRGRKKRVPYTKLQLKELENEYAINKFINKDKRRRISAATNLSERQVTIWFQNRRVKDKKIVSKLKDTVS
row,Sequence,binding signal
1,TATTAAAA,"11.8 upbm affinity estimate (log intensity, higher = more binding, comparable within an allelic series)"
2,GCTTCGAC,"9.32 upbm affinity estimate (log intensity, higher = more binding, comparable within an allelic series)"
3,TTATTAAA,"11.9 upbm affinity estimate (log intensity, higher = more binding, comparable within an allelic series)"

# Target: T2, PAX4 (Homo sapiens, UniProt O43316 9-242, F177V)
# T2 sequence: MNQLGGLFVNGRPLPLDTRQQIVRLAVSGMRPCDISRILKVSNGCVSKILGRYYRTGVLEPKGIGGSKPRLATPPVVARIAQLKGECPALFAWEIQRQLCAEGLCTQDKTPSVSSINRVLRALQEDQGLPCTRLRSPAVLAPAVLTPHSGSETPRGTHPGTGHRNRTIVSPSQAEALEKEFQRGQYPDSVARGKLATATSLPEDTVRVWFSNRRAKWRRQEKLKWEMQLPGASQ
# Experiment: PBM; 200 nM protein, PBS
# Conditions: dsDNA, one strand shown
row,Sequence,binding signal
1,AATATTAT,"10.7 upbm affinity estimate (log intensity, higher = more binding, comparable within an allelic series)"
2,ATATAATA,"10.8 upbm affinity estimate (log intensity, higher = more binding, comparable within an allelic series)"
3,ATAATATA,"10.7 upbm affinity estimate (log intensity, higher = more binding, comparable within an allelic series)"
4,TATACATA,"10.7 upbm affinity estimate (log intensity, higher = more binding, comparable within an allelic series)"
5,ATATTATA,"10.7 upbm affinity estimate (log intensity, higher = more binding, comparable within an allelic series)"

# Target: ALX3 (Homo sapiens, UniProt O95076 139-225)
# Experiment: PBM; 200 nM protein, PBS
# Conditions: dsDNA, one strand shown
# Sequence of ALX3 (Homo sapiens, UniProt O95076 139-225) (O95076 139-225): as the sequence (O95076 139-225 N203Q) above, with Q65N counted along it
row,Sequence,binding signal
1,ACCCGGGT,"8.06 upbm affinity estimate (log intensity, higher = more binding, comparable within an allelic series)"
2,GCACCCCC,"7.8 upbm affinity estimate (log intensity, higher = more binding, comparable within an allelic series)"
3,CAGTTACG,"8.89 upbm affinity estimate (log intensity, higher = more binding, comparable within an allelic series)"
4,AATTGTCC,"10.1 upbm affinity estimate (log intensity, higher = more binding, comparable within an allelic series)"
5,AGAGGGGG,"7.93 upbm affinity estimate (log intensity, higher = more binding, comparable within an allelic series)"
6,CTCCAGCC,"7.5 upbm affinity estimate (log intensity, higher = more binding, comparable within an allelic series)"
7,ACCAGCGG,"7.56 upbm affinity estimate (log intensity, higher = more binding, comparable within an allelic series)"
8,ATAAATGG,"9.85 upbm affinity estimate (log intensity, higher = more binding, comparable within an allelic series)"
9,CGGCCCAG,"7.72 upbm affinity estimate (log intensity, higher = more binding, comparable within an allelic series)"
10,CGCTCCCC,"7.58 upbm affinity estimate (log intensity, higher = more binding, comparable within an allelic series)"
11,GACATAAC,"9.44 upbm affinity estimate (log intensity, higher = more binding, comparable within an allelic series)"
12,CCGCGGAC,"7.45 upbm affinity estimate (log intensity, higher = more binding, comparable within an allelic series)"
13,AGGGGGGC,"7.66 upbm affinity estimate (log intensity, higher = more binding, comparable within an allelic series)"
14,CATATTAC,"10.5 upbm affinity estimate (log intensity, higher = more binding, comparable within an allelic series)"
15,AATATTCG,"9.33 upbm affinity estimate (log intensity, higher = more binding, comparable within an allelic series)"
16,AGGCACGC,"7.78 upbm affinity estimate (log intensity, higher = more binding, comparable within an allelic series)"
17,CCCCCCAA,"7.79 upbm affinity estimate (log intensity, higher = more binding, comparable within an allelic series)"

row,Sequence,binding signal
1,CGAAATCA,"9.04 upbm affinity estimate (log intensity, higher = more binding, comparable within an allelic series)"
2,GGATGGCC,"7.74 upbm affinity estimate (log intensity, higher = more binding, comparable within an allelic series)"
3,ACCCCCGC,"7.66 upbm affinity estimate (log intensity, higher = more binding, comparable within an allelic series)"
4,ATTTACGG,"10.1 upbm affinity estimate (log intensity, higher = more binding, comparable within an allelic series)"
5,CAGTCGCA,"7.85 upbm affinity estimate (log intensity, higher = more binding, comparable within an allelic series)"
6,ACCGCGGT,"8.03 upbm affinity estimate (log intensity, higher = more binding, comparable within an allelic series)"
7,GCTTCGAC,"7.65 upbm affinity estimate (log intensity, higher = more binding, comparable within an allelic series)"
8,AGCGGGAC,"7.54 upbm affinity estimate (log intensity, higher = more binding, comparable within an allelic series)"
9,ACCGGTTA,"9.46 upbm affinity estimate (log intensity, higher = more binding, comparable within an allelic series)"
10,GCTCTGCC,"7.55 upbm affinity estimate (log intensity, higher = more binding, comparable within an allelic series)"
11,CAGCACCC,"7.73 upbm affinity estimate (log intensity, higher = more binding, comparable within an allelic series)"
12,GGCAGTTA,"9.02 upbm affinity estimate (log intensity, higher = more binding, comparable within an allelic series)"
13,CTTAATTC,"11.7 upbm affinity estimate (log intensity, higher = more binding, comparable within an allelic series)"
14,CCCGAGAG,"7.81 upbm affinity estimate (log intensity, higher = more binding, comparable within an allelic series)"
15,AGCCGGCG,"7.6 upbm affinity estimate (log intensity, higher = more binding, comparable within an allelic series)"
16,GCGCGAGC,"7.84 upbm affinity estimate (log intensity, higher = more binding, comparable within an allelic series)"

# Target: PROP1 (Homo sapiens, UniProt O75360 56-141)
# Experiment: PBM; 200 nM protein, PBS
# Conditions: dsDNA, one strand shown
# Sequence of PROP1 (O75360 56-141): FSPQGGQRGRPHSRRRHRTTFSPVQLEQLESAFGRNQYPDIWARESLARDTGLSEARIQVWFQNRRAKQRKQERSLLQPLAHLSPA
row,Sequence,binding signal
1,CGGCCCAG,"6.51 upbm affinity estimate (log intensity, higher = more binding, comparable within an allelic series)"
2,CGAAATCA,"7.77 upbm affinity estimate (log intensity, higher = more binding, comparable within an allelic series)"
3,ACCCCCGC,"6.56 upbm affinity estimate (log intensity, higher = more binding, comparable within an allelic series)"

# Target: VAX1 (Homo sapiens, UniProt Q5SQQ9 86-172)
# Experiment: PBM; 200 nM protein, PBS
# Conditions: dsDNA, one strand shown
# Sequence of VAX1 (Q5SQQ9 86-172): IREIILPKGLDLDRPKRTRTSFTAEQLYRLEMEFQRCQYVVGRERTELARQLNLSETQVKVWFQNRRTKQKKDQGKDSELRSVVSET
row,Sequence,binding signal
1,CATATTAC,"10.8 upbm affinity estimate (log intensity, higher = more binding, comparable within an allelic series)"
2,GCTCTGCC,"7.01 upbm affinity estimate (log intensity, higher = more binding, comparable within an allelic series)"
3,AGCCGGCG,"6.78 upbm affinity estimate (log intensity, higher = more binding, comparable within an allelic series)"
